Data taken from PubChem BioAssay.
Calls of active or inactive are those of the source.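 How the source made its calls, unless noted: active means fluorescence slope higher than the sample average by over 3 SD (cut at about -0.22 in these data, passing the limit was not always enough); inactive means the rest.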

Tests used:
[1] = inhibitors of TNFa-induced NFkB p65 translocation, primary screen, imaging, HUVEC, MLSMR starter and 10KST1 sets (AID 438;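 active means inhibition above 20% together with a positive visual image hit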;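 further: compound added about 3h40 before a 20 min TNFalpha stimulation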;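 on inhibition: signal is the nuclear over cytoplasmic p65 intensity ratio per well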); settings: HUVEC TNFa-induced p65 nuclear translocation; cell count: measured here: nuclei count (cytotoxicity indicator), at 2.08 µM; inhibition: at 2 µM, stronger effect = higher value, 0% TNFa-plus-vehicle, 100% no-TNFa wells
[2] = reduction of polyQ htt aggregates in cells – imaging, exon1htt(103Q)mCFP cells, high-content imaging, primary screen (AID 483;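 active means visual image review flags a hit and inhibition of aggregation exceeds 20%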;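 further: compound exposure lasted 3 days before fixation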;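 on nuclei count: percent of the per-plate median nuclei count of sample wells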); settings: exon1htt(103Q)mCFP cell line, aggregate imaging, at 2 µM; inhibition of aggregation: stronger effect = higher value; nuclei count: measured here: cell count, toxicity
[3] = endothelial E-selectin expression blockers – imaging, HUVEC, immunofluorescence, MLSMR starter and 10KST1 sets, primary screen (AID 487;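 active means visually confirmed hit in the image check and inhibition above 20%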;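 on inhibition: signal is fraction of cell area covered by stained E-selectin grains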;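 on nuclei count: 100% = median nuclei count of all wells on the same plate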); settings: HUVEC TNFalpha-induced E-selectin immunofluorescence imaging, at 2 µM; inhibition: stronger effect = higher value; nuclei count: measured here: cell number, toxicity
[4] = target: Voltage-gated potassium channel subunit beta-2 (Rattus norvegicus) (UniProt P62483); assay: inhibitors of rat Kvbeta2 reductase activity – biochemical, NADPH fluorescence, primary screen (AID 622); settings: recombinant KvBeta, 4-cyanobenzaldehyde reduction, at 10 µM, stronger effect = higher value;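 further: slope of raw intensity against log time taken from 70 to 1610 s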
Sequence of Voltage-gated potassium channel subunit beta-2 (Rattus norvegicus) (P62483 whole entry, looked up): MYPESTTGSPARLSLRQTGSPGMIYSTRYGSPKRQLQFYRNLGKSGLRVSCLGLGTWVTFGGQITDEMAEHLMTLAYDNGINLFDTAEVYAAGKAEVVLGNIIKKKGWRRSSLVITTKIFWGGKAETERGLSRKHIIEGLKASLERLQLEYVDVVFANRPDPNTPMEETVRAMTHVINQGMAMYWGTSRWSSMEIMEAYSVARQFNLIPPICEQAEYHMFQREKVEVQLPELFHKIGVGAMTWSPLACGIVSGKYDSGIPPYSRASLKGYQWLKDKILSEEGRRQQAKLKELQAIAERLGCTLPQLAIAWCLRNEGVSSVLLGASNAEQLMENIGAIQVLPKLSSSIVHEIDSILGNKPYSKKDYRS

[5] = target: Voltage-gated potassium channel subunit beta-2 (Rattus norvegicus) (UniProt P62483); assay: enhancers of rat Kvbeta2 NADPH turnover – biochemical, NADPH fluorescence, primary screen (AID 623;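 active means NADPH fluorescence slope more negative than the mean of all samples by about 3 SD, 99.7% confidence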;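 further: fluorescence intensity change per second fitted from 20 to 320 s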); settings: Recombinant KvBeta, NADPH fluorescence decrease slope, 10 min; at 10 µM; stronger effect = lower value
[6] = target: Alpha-2C adrenergic receptor (Homo sapiens) (UniProt P18825); assay: compounds altering alpha2C-coupled GIRK flux – cell-based, HEK293 alpha2C/GIRK1/2, thallium flux, primary screen (AID 624;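 active means fluorescence slope after compound addition differing from the mean of all screened samples at 99.7% confidence, in either direction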;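 further: slope of fluorescence ratio to pre-addition baseline per second over 15 to 24 s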); settings: thallium flux BTC fluorescence, at 10 µM, actives lie on both sides
Sequence of Alpha-2C adrenergic receptor (Homo sapiens) (P18825 whole entry, looked up): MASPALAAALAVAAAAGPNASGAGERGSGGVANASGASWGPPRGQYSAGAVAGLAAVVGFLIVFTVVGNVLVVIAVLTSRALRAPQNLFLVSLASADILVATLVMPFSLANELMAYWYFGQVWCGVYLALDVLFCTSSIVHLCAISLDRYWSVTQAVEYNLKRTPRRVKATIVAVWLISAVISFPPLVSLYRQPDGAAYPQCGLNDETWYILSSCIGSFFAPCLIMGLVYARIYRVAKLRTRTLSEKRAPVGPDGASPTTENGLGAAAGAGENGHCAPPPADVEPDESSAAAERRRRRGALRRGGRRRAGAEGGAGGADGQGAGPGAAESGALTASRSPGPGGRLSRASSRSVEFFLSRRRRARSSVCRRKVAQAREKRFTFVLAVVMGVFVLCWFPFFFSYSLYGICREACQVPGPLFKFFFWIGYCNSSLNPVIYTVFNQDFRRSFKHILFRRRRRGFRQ

[7] = blockers of RIG-like receptor reporter activation – cell-based, Sendai virus stimulus, luciferase, 10K MLSCN set, TLR/RLR signaling modifier project, primary screen (AID 602276;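 active means inhibition at or above 50% at 10 µM; inactive means inhibition below 50%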;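 further: firefly luciferase from ISG56 promoter only with Renilla not read in this screen; 0% = Sendai virus plus DMSO and 100% = medium plus DMSO without virus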); settings: HEK293 RL24 IRF3 luciferase reporter, at 10 µM, stronger effect = higher value
[8] = TLR3 IRF3 reporter activation blockers – cell-based, poly I:C stimulus, luciferase, 10K MLSCN set, primary screen (AID 602277;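 active means inhibition of the reporter signal at or above 50%; inactive means inhibition below 50%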); settings: HEK293-TLR3 RL24 IRF3 luciferase reporter, at 10 µM, stronger effect = higher value

| SMILES | cell count [1] | inhibition [1] | inhibition of aggregation [2] | nuclei count [2] [%] | inhibition [3] | nuclei count [3] [%] | fluorescence slope [4] | NADPH fluorescence slope [5] | slope [6] | inhibition [7] | inhibition [8] |
| --- | --- | --- | --- | --- | --- | --- | --- | --- | --- | --- | --- |
| CCOC(=O)c1cc2cc(F)ccc2nc1C | 646 | 4.9% (inactive) | 13.9% (inactive) | 106 | -7% (inactive) | 118 | -0.612 (inactive) | -2.7e-05 (inactive) | 0.00327 (inactive) | -17.9% (inactive) | -45.1% (inactive) |
| CCOC(=O)CC1=C(C(=O)OCC)C(c2ccc(C)o2)C(C#N)=C(N)O1 (stereo unspecified) | 339 | -16.4% (inactive) | 15.3% (inactive) | 91.9 | -46.5% (inactive) | 94.7 | -0.625 (inactive) | 3.1e-06 (inactive) | 0.00603 (inactive) | 3.2% (inactive) | 8.99% (inactive) |
| N#Cc1cnc(SCCc2ccccc2)nc1N | 630 | -13.1% (inactive) | -5.2% (inactive) | 93.9 | -14.8% (inactive) | 108 | -0.291 (inactive) | -5.5e-05 (inactive) | 0.00492 (inactive) | -34% (inactive) | -61.8% (inactive) |
| COc1ccccc1OCCOc1ccccc1/C=N/n1cnnc1 | 375 | -3.8% (inactive) | -14.3% (inactive) | 94.1 | -66.6% (inactive) | 103 | -0.402 (inactive) | -2.8e-05 (inactive) | 0.00507 (inactive) | -3.21% (inactive) | -1.03% (inactive) |
| O=C(Cn1c(=O)n(CC2CCCO2)c(=O)c2ccccc21)c1ccccc1 (stereo unspecified) | 361 | 4.4% (inactive) | 1.4% (inactive) | 103 | 4.5% (inactive) | 111 | -0.51 (inactive) | -3.9e-05 (inactive) | 0.00589 (inactive) | 10.8% (inactive) | 16.3% (inactive) |
| CC1C(=O)C(C)C(c2cccs2)NC1c1cccs1 (stereo unspecified) | 295 | -1.4% (inactive) | 10.2% (inactive) | 68.6 | 13.7% (inactive) | 87.4 | -0.501 (inactive) | 9.3e-06 (inactive) | 0.00548 (inactive) | 3.78% (inactive) | 3.34% (inactive) |
| CC1CCc2nn(CC(=O)N3CCN(C(=O)c4ccco4)CC3)cc2C1 (stereo unspecified) | 758 | -8.5% (inactive) | -12% (inactive) | 112 | -41% (inactive) | 107 | -0.585 (inactive) | -5.6e-05 (inactive) | 0.0063 (inactive) | 6.35% (inactive) | 25.7% (inactive) |
| COc1cccc(N2CCN(Cc3cccnc3)CC2)c1 | 621 | -1% (inactive) | -21.4% (inactive) | 96.6 | 15.6% (inactive) | 87.2 | -0.364 (inactive) | -6e-05 (inactive) | 0.00629 (inactive) | 6.56% (inactive) | 11.4% (inactive) |
| CCOc1ccc(Cc2nn[nH]n2)cc1 | 663 | -3.2% (inactive) | 10.3% (inactive) | 90.5 | -38.6% (inactive) | 141 | -0.47 (inactive) | -0.000245 (inactive) | 0.00563 (inactive) | 9.13% (inactive) | 16.7% (inactive) |
| CC(C)(C)c1ccc(C(=O)Nc2cnccn2)cc1 | 351 | 1.7% (inactive) | 7.6% (inactive) | 100 | 11.6% (inactive) | 108 | -0.379 (inactive) | -6.5e-05 (inactive) | 0.0039 (inactive) | -50.1% (inactive) | -138% (inactive) |
| Cc1cc(C(=O)Nc2nc3c(s2)CCCC3)cs1 | 347 | 7.6% (inactive) | -12.3% (inactive) | 111 | -6.3% (inactive) | 107 | -0.532 (inactive) | 1.1e-05 (inactive) | 0.00523 (inactive) | -47% (inactive) | -131% (inactive) |
| Cc1cc(NC(=O)c2ccc3c(c2)C(=O)N(Cc2cccnc2)C3=O)no1 | 770 | -6.4% (inactive) | 1.8% (inactive) | 107 | -127% (inactive) | 128 | -0.615 (inactive) | 1.2e-05 (inactive) | 0.00422 (inactive) | -5.06% (inactive) | -11.7% (inactive) |
| Cc1ccc(S(=O)(=O)N2C(=O)CCC2C(=O)Nc2ccc3c(c2)OCCO3)cc1 (stereo unspecified) | 430 | 3.8% (inactive) | -9.4% (inactive) | 101 | -32.2% (inactive) | 102 | -0.446 (inactive) | -2.2e-05 (inactive) | 0.00315 (inactive) | 10.3% (inactive) | 27.4% (inactive) |
| COc1cc(-c2nnc(SCc3c(F)cccc3Cl)o2)cc(OC)c1OC | 803 | 4.4% (inactive) | 8.8% (inactive) | 103 | 3.2% (inactive) | 106 | -0.493 (inactive) | -1.6e-06 (inactive) | 0.00634 (inactive) | -11.9% (inactive) | 1.41% (inactive) |
| CC(C)C1C2=C(CC(C)(C)CC2=O)ON1c1ccccc1 (stereo unspecified) | 444 | 0.5% (inactive) | 9.1% (inactive) | 86.8 | -51.2% (inactive) | 115 | -0.476 (inactive) | -4.4e-05 (inactive) | 0.0045 (inactive) | 14.4% (inactive) | 16.5% (inactive) |
| COc1ccc(NC(=O)CN(c2cc(C)cc(C)c2)S(=O)(=O)c2c(C)noc2C)cc1OC | 753 | -1.7% (inactive) | -15.7% (inactive) | 116 | -8.7% (inactive) | 117 | -0.551 (inactive) | -2.2e-05 (inactive) | 0.00583 (inactive) | 15.1% (inactive) | 38% (inactive) |
| COc1cccc(-c2nc(CS(=O)(=O)CC(=O)Nc3cc(C)ccc3C)c(C)o2)c1 | 718 | -4.6% (inactive) | -2.5% (inactive) | 59.5 | -21.2% (inactive) | 104 | -0.517 (inactive) | -4.8e-05 (inactive) | 0.00688 (inactive) | 5.73% (inactive) | 27.7% (inactive) |
| c1ccc2c(c1)nc(NC1CCCCC1)c1nncn12 | 446 | -0.5% (inactive) | 11.8% (inactive) | 55.9 | -47.5% (inactive) | 113 | -0.595 (inactive) | -1.7e-05 (inactive) | 0.0061 (inactive) | 0.474% (inactive) | 32.3% (inactive) |
| CC(C)c1nccn1S(=O)(=O)c1cc(Cl)ccc1Cl | 582 | -11.9% (inactive) | 6.2% (inactive) | 110 | 20.8% (inactive) | 122 | -0.422 (inactive) | -4.2e-05 (inactive) | 0.0045 (inactive) | 8.92% (inactive) | 31% (inactive) |
| CC(=O)c1ccc(NC2OC(C)C(O)C(O)C2O)cc1 (stereo unspecified) | 329 | 4.3% (inactive) | -0.6% (inactive) | 93.8 | -90% (inactive) | 103 | -0.382 (inactive) | -8.6e-06 (inactive) | 0.00391 (inactive) | -11.5% (inactive) | -11.5% (inactive) |
| CS(=O)(=O)NCC(c1cccnc1)N1CCN(c2ccc(F)cc2)CC1 (stereo unspecified) | 250 | -10.2% (inactive) | 15.1% (inactive) | 33.8 | 27.3% (inactive) | 72.4 | -0.34 (inactive) | -4.2e-05 (inactive) | 0.00483 (inactive) | -3.05% (inactive) | 1.56% (inactive) |
| O=c1c2ccccc2nc2n1CCN2 | 338 | 4.6% (inactive) | -10.3% (inactive) | 108 | -115% (inactive) | 131 | -0.573 (inactive) | 7.7e-06 (inactive) | 0.00443 (inactive) | 21.2% (inactive) | 20.6% (inactive) |
| CN(c1ccccc1C(N)=O)S(=O)(=O)c1ccccc1 | 385 | -2.9% (inactive) | -21.8% (inactive) | 95.6 | -266% (inactive) | 108 | -0.355 (inactive) | 1.6e-05 (inactive) | 0.00547 (inactive) | 13% (inactive) | 22.7% (inactive) |
| NC(=O)CSc1cn(CCNC(=O)c2cccs2)c2ccccc12 | 604 | -1.4% (inactive) | 7% (inactive) | 84.8 | 19% (inactive) | 98.2 | -0.436 (inactive) | -4.5e-05 (inactive) | 0.00564 (inactive) | -2.46% (inactive) | 23.4% (inactive) |
| CC1CCC2C(C1)c1sc(=O)[nH]c1SC2(C)C (stereo unspecified) | 815 | -7.3% (inactive) | 16.6% (inactive) | 98.3 | -18.7% (inactive) | 116 | -0.365 (inactive) | 2e-05 (inactive) | 0.00605 (inactive) | -1.58% (inactive) | 10.1% (inactive) |
| CN(C)c1ccc(C(=O)Nc2nnc(-c3ccc(Cl)cc3)o2)cc1 | 671 | 1.3% (inactive) | -15.9% (inactive) | 109 | -46.6% (inactive) | 113 | -0.409 (inactive) | -6.1e-05 (inactive) | 0.00542 (inactive) | 13% (inactive) | 29.7% (inactive) |
